Parameters in all cases: scale not given: direction of the effect not stated beside the values
For experiment [1], the target named is Protein translocase subunit SecA (Escherichia coli (strain K12)) (UniProt P10408). As to the kind of experiment: Assay to Identify E. coli SecA ATPase Inhibitors. In kind it is functional. As to conditions: 30 µM.
Experiment [2] deals with T1, Ubiquitin-activating enzyme e1, putative (Leishmania donovani (strain BPK282A1)) (UniProt E9BSI1).
T1 sequence (whole entry): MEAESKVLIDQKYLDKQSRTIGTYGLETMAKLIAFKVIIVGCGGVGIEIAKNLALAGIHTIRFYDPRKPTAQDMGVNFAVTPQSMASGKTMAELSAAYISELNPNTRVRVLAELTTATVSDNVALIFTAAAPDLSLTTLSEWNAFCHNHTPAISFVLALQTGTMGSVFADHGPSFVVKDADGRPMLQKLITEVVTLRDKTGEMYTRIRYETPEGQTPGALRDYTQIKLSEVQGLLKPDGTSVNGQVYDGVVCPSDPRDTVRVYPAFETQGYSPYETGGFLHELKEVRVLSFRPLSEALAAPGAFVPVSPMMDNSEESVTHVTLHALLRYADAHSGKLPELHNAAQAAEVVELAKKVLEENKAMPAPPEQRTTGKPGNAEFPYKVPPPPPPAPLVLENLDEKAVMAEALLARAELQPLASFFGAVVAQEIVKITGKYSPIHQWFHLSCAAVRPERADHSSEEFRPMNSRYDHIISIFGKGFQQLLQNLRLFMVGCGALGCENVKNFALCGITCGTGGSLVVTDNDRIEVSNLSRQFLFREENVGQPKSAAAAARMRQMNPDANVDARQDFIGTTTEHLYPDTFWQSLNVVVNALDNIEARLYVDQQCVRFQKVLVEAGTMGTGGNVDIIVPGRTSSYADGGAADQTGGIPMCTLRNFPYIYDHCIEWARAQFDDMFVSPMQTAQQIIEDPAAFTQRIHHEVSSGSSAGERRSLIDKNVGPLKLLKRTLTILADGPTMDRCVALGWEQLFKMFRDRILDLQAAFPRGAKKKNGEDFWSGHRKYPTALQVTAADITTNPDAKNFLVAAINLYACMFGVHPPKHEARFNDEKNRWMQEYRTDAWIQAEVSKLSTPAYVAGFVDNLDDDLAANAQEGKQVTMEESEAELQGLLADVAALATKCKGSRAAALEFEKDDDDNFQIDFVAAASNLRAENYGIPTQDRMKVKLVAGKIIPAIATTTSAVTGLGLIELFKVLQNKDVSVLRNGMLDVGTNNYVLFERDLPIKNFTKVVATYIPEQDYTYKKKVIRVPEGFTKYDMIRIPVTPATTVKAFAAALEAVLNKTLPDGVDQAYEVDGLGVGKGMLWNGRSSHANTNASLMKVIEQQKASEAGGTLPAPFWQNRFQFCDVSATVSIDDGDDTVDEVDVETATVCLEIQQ
The experiment in a line: Leishmania donovani Ubiquitin Activating Enzyme (LdE1). Type of experiment: functional. As to conditions: 30 µM.

Experiment [3] has as its target AMP-activated protein kinase, AMPK (Homo sapiens) (UniProt P54646+O43741+P54619+Q9UGJ0+Q9Y478+Q13131+Q9UGI9). The experiment in a line: AMP-dependent Kinase enzyme assay. An in vitro enzyme assay that detects ADP turnover that is directly proportional to AMPK activity. This uses naive AMPK that is activated during the assay with MK-8722. The conditions noted are these: 30 µM. Type of experiment: functional.

Experiment [4] deals with Sialic acid-binding Ig-like lectin 9 (Homo sapiens) (UniProt Q9Y336). The experiment in a line: Hs-Siglec9 ALPHAscreen SOP 20170721. The conditions noted are these: 10 µM. Background: Alpha assays give light when donor and acceptor beads are brought close together.
A further experiment has as its system Trypanosoma cruzi. The experiment in a line: Trypanosoma cruzi phosphomannomutase and mannose-1-phosphate guanylyltransferase assay. Type of experiment: functional. The conditions noted are these: 10 µM.
The target of experiment [5] is T2, Arginase-2, mitochondrial (Homo sapiens) (UniProt P78540).
T2 sequence (whole entry): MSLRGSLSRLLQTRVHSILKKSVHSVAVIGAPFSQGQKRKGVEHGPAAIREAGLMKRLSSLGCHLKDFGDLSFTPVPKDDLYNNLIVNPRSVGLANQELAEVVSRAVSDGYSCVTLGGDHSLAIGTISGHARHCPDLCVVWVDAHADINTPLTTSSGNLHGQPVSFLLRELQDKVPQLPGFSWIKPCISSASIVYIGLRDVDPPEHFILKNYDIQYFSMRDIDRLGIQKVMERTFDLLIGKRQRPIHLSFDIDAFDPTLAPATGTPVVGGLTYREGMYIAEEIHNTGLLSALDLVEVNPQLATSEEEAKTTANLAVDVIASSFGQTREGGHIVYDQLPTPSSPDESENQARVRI
The experiment in a line: in vitro enzyme assay to detect the production of urea directly proportional to the activity of Arginase II. Also: in the data most compounds retested in dose-response had high values. In kind it is functional. As to conditions: 33.3 µM.

Experiment [6] addresses T3, Proteasome subunit beta (Trypanosoma cruzi) (UniProt O96673).
T3 sequence (whole entry): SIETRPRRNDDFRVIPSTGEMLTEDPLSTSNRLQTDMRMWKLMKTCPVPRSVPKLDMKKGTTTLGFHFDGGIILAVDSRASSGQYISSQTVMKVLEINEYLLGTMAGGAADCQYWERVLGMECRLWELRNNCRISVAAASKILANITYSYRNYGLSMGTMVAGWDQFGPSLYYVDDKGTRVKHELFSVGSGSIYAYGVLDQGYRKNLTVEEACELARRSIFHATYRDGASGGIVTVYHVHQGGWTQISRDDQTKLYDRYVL
The experiment in a line: Trypanosoma cruzi proteasome chymotrypsin-like activity (TcProtChymo) assay. Also: in the data most compounds retested in dose-response had high values. The conditions noted are these: 9.37 µM. In kind it is functional.

The species entered for the next experiment is Homo sapiens. The experiment in a line: To identify inhibition of the IFN signalling (Jak-Stat) pathway via expression of an eGFP reporter gene under the control of an IFN-stimulated response element (ISRE) containing MxA promoter. In kind it is functional. As to conditions: 30 µM.
In experiment [7] the target is T4, Tyrosyl-tRNA synthetase, putative (Trypanosoma cruzi (strain CL Brener)) (UniProt Q4DSP6).
T4 sequence (whole entry): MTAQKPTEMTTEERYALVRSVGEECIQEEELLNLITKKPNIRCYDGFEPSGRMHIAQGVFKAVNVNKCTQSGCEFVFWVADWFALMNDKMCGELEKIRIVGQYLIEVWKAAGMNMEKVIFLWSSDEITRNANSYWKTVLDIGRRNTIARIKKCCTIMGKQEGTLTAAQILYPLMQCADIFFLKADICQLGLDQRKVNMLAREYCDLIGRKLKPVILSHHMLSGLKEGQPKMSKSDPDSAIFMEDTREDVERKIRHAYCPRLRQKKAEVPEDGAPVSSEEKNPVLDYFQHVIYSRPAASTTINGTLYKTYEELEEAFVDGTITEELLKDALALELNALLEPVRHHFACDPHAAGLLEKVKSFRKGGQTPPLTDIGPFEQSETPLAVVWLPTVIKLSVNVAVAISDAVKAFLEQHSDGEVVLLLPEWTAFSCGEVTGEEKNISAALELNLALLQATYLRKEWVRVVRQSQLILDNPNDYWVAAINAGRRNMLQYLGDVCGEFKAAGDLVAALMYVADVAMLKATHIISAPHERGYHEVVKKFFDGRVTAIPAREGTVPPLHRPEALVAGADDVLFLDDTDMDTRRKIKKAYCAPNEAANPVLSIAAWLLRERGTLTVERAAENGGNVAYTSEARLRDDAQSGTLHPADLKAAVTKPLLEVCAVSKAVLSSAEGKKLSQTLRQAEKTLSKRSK
As to the kind of experiment: Trypanosoma cruzi tyrosyl tRNA synthetase (TcYRS) _High Tyrosine SOP. Also: in the data most compounds retested in dose-response had high values. In kind it is functional. As to conditions: 30 µM.

For experiment [8], the target named is T4, Tyrosyl-tRNA synthetase, putative (Trypanosoma cruzi (strain CL Brener)). The experiment in a line: Trypanosoma cruzi tyrosyl tRNA synthetase (TcYRS) SOP. Type of experiment: functional. As to conditions: 30 µM.
Experiment [9] concerns the target Chromo domain-containing protein 1 (Saccharomyces cerevisiae (strain ATCC 204508 / S288c) (Baker's yeast)) (UniProt P32657). As to the kind of experiment: ScCHD-1 Enzyme Inhibition Assay. Also: in the data most compounds retested in dose-response had high values. The conditions noted are these: 30 µM. In kind it is functional.

Molecules are shown by their SMILES. For some of these results: Entries with a potency or affinity are not part of this list.

Chain of Sialic acid-binding Ig-like lectin 9 (Homo sapiens) (Q9Y336 whole entry): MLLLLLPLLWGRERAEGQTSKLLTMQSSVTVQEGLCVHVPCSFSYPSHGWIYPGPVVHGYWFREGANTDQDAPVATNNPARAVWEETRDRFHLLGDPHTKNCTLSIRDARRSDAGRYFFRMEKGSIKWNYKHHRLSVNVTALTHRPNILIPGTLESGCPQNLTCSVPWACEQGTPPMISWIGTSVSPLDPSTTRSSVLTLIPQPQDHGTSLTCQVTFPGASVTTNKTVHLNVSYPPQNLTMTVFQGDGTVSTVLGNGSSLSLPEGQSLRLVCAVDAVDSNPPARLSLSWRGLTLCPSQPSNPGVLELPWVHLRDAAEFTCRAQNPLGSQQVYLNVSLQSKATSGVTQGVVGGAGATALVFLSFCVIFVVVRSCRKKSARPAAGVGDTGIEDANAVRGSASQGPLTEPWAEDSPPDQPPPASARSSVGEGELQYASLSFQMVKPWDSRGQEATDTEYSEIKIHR
Chain of Protein translocase subunit SecA (Escherichia coli (strain K12)) (P10408 whole entry): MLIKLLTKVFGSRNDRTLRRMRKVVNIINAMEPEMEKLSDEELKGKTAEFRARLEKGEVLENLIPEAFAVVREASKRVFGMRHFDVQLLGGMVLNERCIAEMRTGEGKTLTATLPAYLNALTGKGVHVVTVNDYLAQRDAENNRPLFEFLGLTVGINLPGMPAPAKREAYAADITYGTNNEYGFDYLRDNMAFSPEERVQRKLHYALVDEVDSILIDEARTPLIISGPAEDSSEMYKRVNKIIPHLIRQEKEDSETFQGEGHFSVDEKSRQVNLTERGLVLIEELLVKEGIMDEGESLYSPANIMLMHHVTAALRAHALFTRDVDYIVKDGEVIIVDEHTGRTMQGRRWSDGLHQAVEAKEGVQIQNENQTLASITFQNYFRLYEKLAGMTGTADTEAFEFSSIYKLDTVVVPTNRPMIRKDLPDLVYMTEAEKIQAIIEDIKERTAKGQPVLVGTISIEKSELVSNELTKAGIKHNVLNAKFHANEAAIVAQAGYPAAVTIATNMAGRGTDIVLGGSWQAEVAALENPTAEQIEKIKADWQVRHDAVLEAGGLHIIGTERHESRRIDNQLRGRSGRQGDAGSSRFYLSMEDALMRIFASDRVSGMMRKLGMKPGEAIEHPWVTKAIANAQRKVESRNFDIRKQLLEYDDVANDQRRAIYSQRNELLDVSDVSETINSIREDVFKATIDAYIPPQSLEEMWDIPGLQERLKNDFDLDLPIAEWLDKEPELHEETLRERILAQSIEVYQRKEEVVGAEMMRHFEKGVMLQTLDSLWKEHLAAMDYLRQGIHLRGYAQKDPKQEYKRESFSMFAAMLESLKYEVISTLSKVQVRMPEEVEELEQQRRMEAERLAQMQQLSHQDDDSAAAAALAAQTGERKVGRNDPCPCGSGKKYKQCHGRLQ
Chain of Chromo domain-containing protein 1 (Saccharomyces cerevisiae (strain ATCC 204508 / S288c) (Baker's yeast)) (P32657 whole entry, the tested form may be a part): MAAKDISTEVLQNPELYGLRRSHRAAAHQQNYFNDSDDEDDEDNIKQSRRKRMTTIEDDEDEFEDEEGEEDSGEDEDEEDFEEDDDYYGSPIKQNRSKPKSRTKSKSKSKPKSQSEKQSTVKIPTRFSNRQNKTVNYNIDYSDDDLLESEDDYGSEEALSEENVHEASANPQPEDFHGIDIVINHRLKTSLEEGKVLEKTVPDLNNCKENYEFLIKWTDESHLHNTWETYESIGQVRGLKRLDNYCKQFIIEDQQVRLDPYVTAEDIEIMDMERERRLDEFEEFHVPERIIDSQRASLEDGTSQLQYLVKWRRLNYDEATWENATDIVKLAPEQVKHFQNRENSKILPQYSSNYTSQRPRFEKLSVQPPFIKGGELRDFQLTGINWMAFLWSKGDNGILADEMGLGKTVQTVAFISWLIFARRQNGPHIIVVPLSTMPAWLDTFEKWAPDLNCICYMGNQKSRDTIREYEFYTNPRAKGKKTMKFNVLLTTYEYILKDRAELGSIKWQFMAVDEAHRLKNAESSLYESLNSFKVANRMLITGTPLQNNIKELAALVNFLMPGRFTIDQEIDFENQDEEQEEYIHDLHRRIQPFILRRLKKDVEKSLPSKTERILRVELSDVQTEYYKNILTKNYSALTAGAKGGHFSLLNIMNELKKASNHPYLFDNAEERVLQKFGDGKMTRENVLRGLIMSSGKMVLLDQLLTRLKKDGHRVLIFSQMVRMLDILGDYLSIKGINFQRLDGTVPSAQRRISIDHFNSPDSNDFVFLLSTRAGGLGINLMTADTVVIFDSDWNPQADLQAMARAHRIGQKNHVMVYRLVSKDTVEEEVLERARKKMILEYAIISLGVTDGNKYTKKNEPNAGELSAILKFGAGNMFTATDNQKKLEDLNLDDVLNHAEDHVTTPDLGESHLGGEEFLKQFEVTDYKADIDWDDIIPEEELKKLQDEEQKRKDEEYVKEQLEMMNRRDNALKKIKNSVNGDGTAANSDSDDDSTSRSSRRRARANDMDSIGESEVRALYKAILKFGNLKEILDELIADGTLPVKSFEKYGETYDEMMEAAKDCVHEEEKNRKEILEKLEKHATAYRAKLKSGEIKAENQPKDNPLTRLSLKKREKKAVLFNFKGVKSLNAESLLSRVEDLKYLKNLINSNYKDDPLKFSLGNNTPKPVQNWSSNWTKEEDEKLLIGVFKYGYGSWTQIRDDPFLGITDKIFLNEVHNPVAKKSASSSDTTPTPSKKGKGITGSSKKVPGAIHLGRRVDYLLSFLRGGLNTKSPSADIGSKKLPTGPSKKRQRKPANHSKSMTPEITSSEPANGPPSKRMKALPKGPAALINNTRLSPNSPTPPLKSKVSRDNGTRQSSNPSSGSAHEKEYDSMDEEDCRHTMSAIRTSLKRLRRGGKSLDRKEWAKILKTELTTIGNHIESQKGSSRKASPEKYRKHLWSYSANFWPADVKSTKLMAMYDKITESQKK

With `c1cc(-c2cnccn2)cc(-c2ccn(CCN3CCCC3)n2)c1`, the Percent Effect in experiment [1] is -2.8%; in experiment [2], -21.6%; in experiment [3] it was 3.09%; in [4] it was 2.06%; in the experiment with Trypanosoma cruzi, -1.54%; in experiment [5], -10.9%. Moreover, the Percent Effect was 6.9% in experiment [6]; 0.332% in the experiment listed under Homo sapiens; 14.3% in experiment [7]; 7.32% in experiment [8]; -0.216% in [9].
With `CCNC(c1cccnc1)c1cc(C)cc(C)c1` (stereo unspecified), the Percent Effect in experiment [1] is -3.46%; in [2], -3.8%; in [3], 4.33%; in [4], -1.27%; in the experiment with Trypanosoma cruzi, 2.15%; in experiment [5], -4.52%. Also, the Percent Effect in experiment [6] is 5.83%; in the experiment listed under Homo sapiens, -28.2%; in experiment [7] it was 0%; in [8], 5.06%; in experiment [9] it was 2.53%.
As to `O=C1NC(c2ccccc2)=N[C@@]12CC[C@@H]1CN(Cc3ccccc3)C[C@@H]12`, the Percent Effect was -1.1% in experiment [1]; 10.7% in experiment [2]; -2.75% in experiment [3]; 0.12% in [4]; 2.12% in the experiment on Trypanosoma cruzi; -43.5% in experiment [5]. The Percent Effect in [6] is 7.18%; in the experiment filed under Homo sapiens, 3.72%; in [7] it was 10.4%; in experiment [8], 27.5%; in experiment [9] it was -8.07%.
Turning to `Cc1ncsc1CN1C[C@@H](OCC2CC2)[C@H]2OCCC[C@H]21`, the Percent Effect was -6.87% in experiment [1]; 8.11% in experiment [2]; -8.86% in experiment [3]; 32.2% in [4]; 4.79% with Trypanosoma cruzi; -0.248% in [5]. The Percent Effect in experiment [6] is 24.3%; in the experiment listed under Homo sapiens it was -4.12%; in [7] it was 5.38%; in [8] it was 16.1%; in [9] it was -8.25%.
In the case of `COCCCNC(=O)CN(C)C(=O)c1cc(C)ccc1N(C)C(C)C`, the Percent Effect in experiment [1] was -2.35%; in experiment [2], 10.8%; in experiment [3], -5.29%; in experiment [4], 6.07%; in the experiment with Trypanosoma cruzi it was 0.65%; in experiment [5], -3.88%. Besides, the Percent Effect in [6] was 0%; in the experiment filed under Homo sapiens, 5.31%; in [7], 1.98%; in [8], 13.4%; in [9], -2.86%.
Consider `CC(=O)Nc1nc(C(=O)NCc2ccc(N3CCCCCC3)nc2)cs1`, for which the Percent Effect is -1.32% in experiment [1]; 24.1% in experiment [2]; 5.19% in [3]; -5.11% in experiment [4]; -1.13% in the experiment with Trypanosoma cruzi; -4.09% in experiment [5]. The Percent Effect is 20.6% in experiment [6]; 29.2% in the experiment filed under Homo sapiens; 4.17% in experiment [7]; 22.8% in experiment [8]; -18.9% in experiment [9].
As to `COCCN(C)CC(=O)N1C[C@H]2CC[C@@H]1CN(C(=O)c1ccncc1)C2`, the Percent Effect is -4.1% in [1]; 5.33% in [2]; -2.28% in experiment [3]; 3.27% in experiment [4]; -5.75% in the experiment on Trypanosoma cruzi; 1.56% in experiment [5]. Moreover, the Percent Effect in experiment [6] was 17.1%; in the experiment filed under Homo sapiens, 27.7%; in experiment [7] it was 6.01%; in experiment [8], 13.6%; in [9], -5.9%.
As for `O=C1[C@H]2CN(CC3CC3)C[C@H]2CN1Cc1cccc(F)c1`, the Percent Effect was 1.22% in experiment [1]; -56.8% in experiment [2]; 4.89% in experiment [3]; 3.99% in experiment [4]; -0.0978% with Trypanosoma cruzi; -0.955% in experiment [5]. The Percent Effect in experiment [6] is 12.7%; in the experiment filed under Homo sapiens, -14.7%; in experiment [7], 2.16%; in experiment [8] it was 2.56%; in experiment [9] it was 9.93%.
Take `Cn1cccc1C(=O)N1CCN(Cc2ccncc2)c2ncccc2C1`: the Percent Effect in experiment [1] is 1.82%; in experiment [2], 13.3%; in experiment [3], 9.01%; in [4], 8.59%; in the experiment on Trypanosoma cruzi, -4.83%; in experiment [5], -57.2%. Also, the Percent Effect in experiment [6] was 12.1%; in the experiment filed under Homo sapiens, 13.8%; in [7], 8.33%; in experiment [8] it was 10%; in [9], -5.07%.
`Cc1cnn(CCC(=O)N2C[C@H]3CC[C@@H]2CN(CC(=O)N(C)C)C3)c1`: the Percent Effect in [1] is 0.243%; in experiment [2] it was 13.5%; in experiment [3], -6.36%; in experiment [4], 7.46%; with Trypanosoma cruzi, 7.34%; in experiment [5], 1.91%. Besides, the Percent Effect is 17.6% in [6]; 5.29% in the experiment listed under Homo sapiens; 5.82% in experiment [7]; 17.1% in experiment [8]; -2.52% in experiment [9].
With `CCn1ncc2c1C(COC)CN(Cc1ccsc1)C2` (stereo unspecified), the Percent Effect in experiment [1] is -3.96%; in experiment [2], 18.9%; in [3], -9.13%; in experiment [4], 5.54%; with Trypanosoma cruzi, 1.47%; in experiment [5], 1.24%. Further, the Percent Effect is 6.95% in experiment [6]; 5.76% in the experiment listed under Homo sapiens; 7.53% in experiment [7]; 16.1% in [8]; -11.9% in experiment [9].

(Values after ChEMBL document CHEMBL3988442, “University of Dundee, Small-Polar-MMV Screening Library” (2021).)
